Out of some 340,000 compounds screened, about 20 (0.006%) were called active. The call rests on the fitted dose curve; in most records, active means well fitted inhibition curve with a large enough effect; inconclusive means small, poorly fitted or top-dose-only effect; inactive means no such curve, though single readings can be large or run the other way. The entries come from a sample that favours actives as a whole. Entries that show only a call come without a potency.

Sphingomyelin phosphodiesterase (Homo sapiens), sequence (P17405 47-631 limits assumed): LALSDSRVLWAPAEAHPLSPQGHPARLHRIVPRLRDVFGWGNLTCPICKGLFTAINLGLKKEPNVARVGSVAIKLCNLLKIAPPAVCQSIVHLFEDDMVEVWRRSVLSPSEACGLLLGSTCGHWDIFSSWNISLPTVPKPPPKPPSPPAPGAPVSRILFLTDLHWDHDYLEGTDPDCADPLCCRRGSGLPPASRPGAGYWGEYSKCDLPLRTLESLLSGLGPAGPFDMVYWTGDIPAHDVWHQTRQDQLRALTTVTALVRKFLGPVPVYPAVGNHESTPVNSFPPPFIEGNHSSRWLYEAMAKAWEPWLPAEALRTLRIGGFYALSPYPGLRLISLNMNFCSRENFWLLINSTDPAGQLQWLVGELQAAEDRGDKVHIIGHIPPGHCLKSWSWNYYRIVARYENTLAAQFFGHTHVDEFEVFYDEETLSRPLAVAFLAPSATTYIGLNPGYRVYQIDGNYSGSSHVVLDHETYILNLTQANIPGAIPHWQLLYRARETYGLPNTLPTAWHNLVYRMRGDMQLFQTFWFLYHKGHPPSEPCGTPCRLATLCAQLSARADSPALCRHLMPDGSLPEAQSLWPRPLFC

The experiment addresses Sphingomyelin phosphodiesterase (Homo sapiens) (UniProt P17405). In words: Inhibitors of Secretory Acid Sphingomyelinase (S-ASM): qHTS. The settings on record: placental ASM, HMU-PC fluorogenic substrate, 60 min; series mostly up to 57.5 µM. The text has this:
Atherosclerosis is the underlying process for cardiovascular disease and thus is a major contributor to disease burden in the population. […] Thus, selective small molecule inhibitors of S-ASM should block LDL modification and reduce aortic LDL retention and may serve as new agents for the treatment of atherosclerosis. In a collaboration between National Heart, Lung, and Blood Institute and the NCGC a high-throughput amenable screen was developed to identify potent and selective small molecule inhibitors of S-ASM. This enzymatic, fluorescent screen uses an ASM enzyme preparation derived from human placenta and was tested against the NIH Molecular Libraries Small Molecule Repository (MLSMR). NIH Chemical Genomics Center [NCGC] NIH Molecular Libraries Probe Centers Network [MLPCN] MLPCN Grant: MH093173-01 Assay Submitter (PI): Alan Remaley, National Heart, Lung, and Blood Institute and Wei Zhen, NIH Chemical Genomics Center
Two microliters of ASM enzyme (1:150 dilution from stock) are dispensed in 1536-well plate. 23 nL of compound and control are pinned into assay plate using the Kalypsys pintool. The plates are then incubated for 10 minutes at ambient room temperature. Then, 2 uL of the flurogenic substrate, HMU-PC0, (9 uM final) are added to the plate. An incubation for 60 minutes takes place at 37 masculineC. After that, 4 uL of stop solution is added to raise the pH to 10 to end the kinetic reaction. Plate is read on ViewLux, with detection set at Ex = 386 (10) nm and Em = 447 (10) nm.
For orientation: qHTS replaces the single test concentration by a dilution series.
`Cc1ccc2[nH]c(C)c(CCNC(=O)NC3CCCCC3)c2c1`: the Potency entry is “inactive”.

For `COc1ccc(CN(CC(=O)NC2CCCC2)C(=O)CCC(=O)Nc2cc(C)on2)cc1`, the Potency entry is “inactive”.

With `CCc1ccc(NC(=O)C(=O)N/N=C(\C)CC(=O)NCCOC)cc1`, the Potency entry was “inactive”.

As to `COc1ccccc1CCNC(=O)CSc1nnc2ccc(-c3cccnc3)nn12`, the Potency entry is “inactive”.

As for `Cc1ccc(S(=O)(=O)N2CCC(C(=O)OCC(=O)N3CC(=O)Nc4ccccc43)CC2)cc1`, the Potency result is “inactive”.

Regarding `CSc1nc(C)nc(C2CC2)c1C#N`, the Potency result is “inactive”.

In the case of `CCOc1ccc(CCNC(=O)COC(=O)CCS(=O)(=O)c2ccc(C)cc2)cc1OCC`, the Potency result was “inactive”.

On to `COc1ccccc1C1CC(=O)n2c(nc(-c3ccccc3)c2-c2ccccc2)S1` (centres undefined), for which the Potency result is “inactive”.

Regarding `CCN(C[C@H]1N[C@@](Cc2ccccc2)(C(=O)OC)[C@H]2C(=O)N(Cc3ccccc3)C(=O)[C@@H]12)C(=O)c1ccc(C)cc1`, the Potency entry is “inactive”.

Take `CS(=O)(=O)N1CCc2cc(C(=O)Nc3ccccc3Br)ccc21`: the Potency result was “inactive”.

`CCC(=O)Nc1ccc(C(=O)CSc2nnc(CNc3ccc(Cl)cc3)o2)cc1OC`: the Potency entry is “inactive”.

With `COc1cccc(N2CCN(C(=O)Nc3ccc4c(c3)NC(=O)CO4)CC2)c1`, the Potency entry is “inactive”.

For the compound `CC1CN(S(=O)(=O)c2ccccc2)C(C)CN1S(=O)(=O)c1ccccc1` (centres undefined), the Potency result is “inactive”.

On to `O=C(/C=C/c1cccc([N+](=O)[O-])c1)OCC(=O)N1CCOCC1`, for which the Potency result is “inactive”.

On to `CC(=O)N1CCc2ccc(N)cc21`, for which the Potency entry was “inactive”.

For the compound `CCc1noc(C)c1C(=O)N1CCCC(N2CCN(c3ccc(F)cc3)CC2)C1` (centres undefined), the Potency result is “inactive”.

Regarding `O=C(Cn1cc(/C=N/NC(=O)c2cccc(C(F)(F)F)c2)c2ccccc21)Nc1ccc(F)cc1`, the Potency result was “inactive”.

`NC(CSC12CC3CC(CC(C3)C1)C2)C(=O)O` (centres undefined): the Potency result is “inactive”.

For `O=C(Nc1ccc([N+](=O)[O-])cc1)C1CC12CCC2` (centres undefined), the Potency entry was “inactive”.

As for `O=C(NCc1cccs1)C(=O)NCC1OCCCN1S(=O)(=O)c1ccc(F)cc1` (centres undefined), the Potency result was “inactive”.

With `O=C(CCN1C(=O)COc2ccccc21)NCCCN1CCN(c2ccc(F)cc2)CC1`, the Potency entry is “inactive”.

Take `COc1cccc(NC(=O)N2CCC(NC(=O)C(Cc3cccc(C)c3)NC(C)=O)CC2)c1` (centres undefined): the Potency entry is “inactive”.

In the case of `CC(C)[C@H](NC(=O)Nc1ccc(S(N)(=O)=O)cc1)C(=O)O`, the Potency result was “inactive”.

For the compound `COC(=O)C1=C(C(=O)OC)C2(OC1c1ccc(Br)cc1)C(=O)c1ccccc1C2=O` (centres undefined), the Potency entry is “inactive”.

Turning to `O=C1CC[C@@H]2CC3(C[C@@H]4CCN1[C@H]24)Nc1cc([N+](=O)[O-])ccc1NC3=NC1CCCCC1` (some centres undefined), the Potency entry was “inactive”.

With `O=C(COc1ccc(F)cc1Br)NCC1COc2ccccc2O1` (centres undefined), the Potency entry was “inactive”.

With `O=C(OCc1cc(Cl)ccc1OC(F)F)c1cccnc1`, the Potency entry was “inactive”.

In the case of `Cc1c(Cl)cccc1NC(=O)Nc1ccc(C(=O)N2CCCC2)cc1`, the Potency entry is “inactive”.

In the case of `O=C(CSc1nnnn1-c1ccc(O)cc1)c1ccc(F)cc1`, the Potency entry is “inactive”.

In the case of `CCOC(=O)C(CC)Sc1ncnc2c1nnn2-c1ccc(F)cc1` (centres undefined), the Potency result is “inactive”.

Regarding `CN(C(=O)c1cccc(NC(=O)Cc2ccc(NC(=O)C3CCN(C(=O)C4CCCCC4)CC3)cc2)c1)C1CCC1`, the Potency result was “inactive”.

For `COC(=O)C1=CN(c2ccc(F)c(F)c2)C=C(C(=O)OC)C1c1ccc([N+](=O)[O-])cc1`, the Potency entry is “inactive”.

In the case of `CC(C)(C)NC(=O)NC(=O)COC(=O)CCC1CCCCC1`, the Potency entry was “inactive”.

In the case of `O=C(NCc1ccncc1)C1CCCN(S(=O)(=O)c2ccc(Br)cc2)C1` (centres undefined), the Potency entry is “inactive”.

Values taken from PubChem BioAssay AID504937 (National Center for Advancing Translational Sciences (NCATS), 2011).
